Screens as filed in PubChem BioAssay.
These entries were drawn from the full list.
aSyn 5UTR act: Activators via SNCA 5'UTR binding, MLPCN; alpha-synuclein 5'UTR reporter, activators screen; activity score, % (tested at 7.5 µM), hits read low; 300,000 tested, 7.1% active; AID 1814; in the data active = activity score below about -60%
* marks the source's active call; other numbers are inactive results.

SMILES	aSyn 5UTR act
Cc1c(C(=O)NCCCN2CCOCC2)oc2c1C1(CCC2)SCCS1	-70*
Brc1c(CSc2nc3ccccc3s2)nc2ncccn12	-110*
Nc1c(-c2ccc(Cl)cc2)cnn1-c1cccc(C(F)(F)F)c1	-102*
COc1cccc(NC(=O)C(C)SCc2ccccc2)c1 (stereo not drawn)	-63*
COc1ccc(NC(=O)c2ccc([N+](=O)[O-])o2)cc1	-320*
Fc1c(F)c(C(F)(F)F)c(F)c(F)c1N/N=C\c1cccs1	-73*
Oc1ccccc1CNc1ccc2c(c1)OCCO2	-72*
COc1cc(C(=O)Nc2cc(-c3nc4cc(C)ccc4o3)ccc2C)cc(OC)c1OC	-129*
Cc1ccc(SCC(=O)Nc2cccc(C)c2)cc1	-135*
O=C(Oc1ccc(Cl)cc1)N1CCCCC1	-110*
C/C(=N\NC(=O)c1ccc2c(c1)OCO2)c1ccc2c(c1)OCO2	-83*
Cc1cc(C)n2cc(CSc3nc4ccccc4s3)nc2n1	-107*
CC(C)(C)C(=O)[C@H]1[C@H](c2ccccc2)[C@@]2(N=C(c3ccccc3)OC2=O)C2c3ccccc3C=NN21 (stereo partly drawn)	-83*
CN(c1ccccc1)c1ccc(/C=N/N2CCOCC2)cc1	-156*
COc1ccc(-c2csc(NC(=O)c3ccoc3C)n2)cc1	-124*
Cc1ccc(OCc2nc(-c3cccs3)no2)c([N+](=O)[O-])c1	-64*
CC(C)Cn1c(/C=C/c2ccccc2)nc2ccccc21	-114*
N/C(=N\OC(=O)c1ccc2ccccc2c1)c1cccc([N+](=O)[O-])c1	-67*
CCCCCCN1Cc2ccccc2C1	-117*
COc1ccc(-c2cn3ccccc3n2)cc1[N+](=O)[O-]	-162*
O=C(/C=C/c1ccccc1Cl)NC1CCCCC1	-119*
Cc1ccc(C(=O)NCCOc2cccc(C)c2)cc1	-111*
CCC(C)c1ccc(NC(=O)C2CC3CCC2C3)cc1 (stereo not drawn)	-99*
Cc1ccccc1-c1cc(-c2ccccc2O)n[nH]1	-183*
CN(Cc1ccsc1)C(=O)Cn1cc(Br)ccc1=O	-97*
SMILES	aSyn 5UTR act
O=C(c1ccccc1)N1CCN(CC#Cc2ccccc2)CC1	-66*
CCCCN(CC)CCNC(=O)c1cc2c(-c3ccc(Cl)cc3)nn(C)c2s1	79
Cc1cccc(NC(=O)c2cc(-c3cc(Cl)ccc3O)n[nH]2)c1	-224*
CCOc1ccc(NC(=O)c2cc3ccccc3cc2O)cc1	-201*
O=C(Nc1cccnc1)c1ccc(CN2CCc3ccccc3C2)cc1	-68*
CCc1nnc(NC(=O)c2sc3nc4c(cc3c2N)CCCCCC4)s1	-75*
CCCCOc1ccc(-c2csc(N)n2)cc1[N+](=O)[O-]	-141*
Cc1cc(C)c(S(C)(=O)=O)c(S(=O)(=O)c2ccc(Cl)cc2)n1	-87*
Fc1ccc(NC(=S)Nc2nccs2)cc1	-128*
CN(C)CCn1c2ccccc2c2nc3ccc([N+](=O)[O-])cc3cc21	104
N#Cc1c(NC(=O)c2cnccn2)sc2c1CCCC2	-128*
CC(C)(C)OC(=O)N/N=C/c1ccc(Br)cc1	-132*
CC(C)(C)c1csc(NC(=O)c2ccc3nccnc3c2)n1	-178*
COc1ccc(NC(=O)N2CCCC(c3nc(-c4ccc(OC)cc4)no3)C2)cc1 (stereo not drawn)	-94*
Cc1c(C(=O)Nc2cccc(Cl)c2)c2ccccn2c1CCc1ccncc1	-103*
Cc1ccc(C(=O)Oc2ccc(/C=C3\C(=N)N4N=C(N5CCOCC5)SC4=NC3=O)cc2)cc1	-62*
CN(C)/C=C/C(=O)c1ccc(Br)cc1	-70*
Cc1ccc2c(c1)C(=NC1CCCCC1)c1cc3ccccc3nc1-2	-206*
C/C(CC(=O)Nc1ccc(Cl)cc1C(F)(F)F)=N\NC(=O)c1ccccn1	-127*
O=C(OCc1nc2ccccc2s1)c1cc2ccccc2oc1=O	-100*
CCOC(=O)c1sc(NC(=O)c2cc3c(s2)CCC(C)C3)nc1C (stereo not drawn)	-101*
Cc1ccc(C(=O)n2c(N)nc3ccccc32)cc1	81
COc1ccc(NC(=O)/C(C#N)=C/c2ccc(Br)o2)cc1	-66*
CC(C)(C)c1ccc(OCC(=O)N/N=C/c2cc(Br)ccc2OC(=O)c2ccco2)cc1	83
Cc1csc(NC(=O)c2ccc(S(C)(=O)=O)cc2)n1	-91*
SMILES	aSyn 5UTR act
COc1ccc(NC2=C3CC(C)CC=C3N(c3ccc(OC)cc3)C2=O)cc1 (stereo not drawn)	-84*
CC1CCN(c2oc(-c3ccccc3Cl)nc2C#N)CC1	-144*
O=C(CC(SCCO)c1ccc2c(c1)OCO2)c1ccco1 (stereo not drawn)	-98*
CCCC(=O)Nc1ccc(NC(=O)c2ccccc2F)cn1	-90*
C/C(=N\Nc1nc(Cl)c(Cl)cc1Cl)c1ccc(S(=O)(=O)NCc2ccco2)cc1	-64*
C/C(=C\C(=O)c1ccc(Br)cc1)Nc1cccc(Cl)c1	-80*
Cc1cc2nc(-c3cccnc3SCC(=O)NC3CC3)[nH]c2cc1C	-115*
Cc1ccc(-n2c(C)cc(C(=O)COc3cccnc3[N+](=O)[O-])c2C)cc1	64
CN(C)CCN(C(=O)/C=C/c1cccs1)c1nc2c(F)cc(F)cc2s1	96
COc1ccc(Oc2ccc(-c3ccn[nH]3)cc2)cc1	-76*
O=C(/C=C/c1ccco1)Nc1nc(-c2ccc(F)c(F)c2)cs1	-100*
